Test results as given in article PMC8384837, “Expanding the binding specificity for RNA recognition by a PUF domain”.
Positions count from the first letter of the chain named.

Key:
Experiment in all cases: yeast three-hybrid, YBZ-1, SC-Leu-His + 0.5 mM 3-AT, 4 days
Conditions in all cases: tags: N-Gal4 AD-HA kept; label: inside an RPR1-promoter hybrid RNA with tandem MS2 sites; ssRNA
PUM1 PUF domain R7-GPK = PUM1 PUF domain R7-GPK (Homo sapiens, UniProt Q14671 828-1176, S1079G;N1080P;E1083K)
Procedure, shortened: (§1)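 The interaction score is the log change in how often each variant appears, from input to selection. Frequencies came from PCR-amplified, Illumina-sequenced repeat regions of Pumilio-1 PUF domain libraries grown in strain YBZ-1 (LexA–MS2 coat fusion, HIS3 reporter) alongside matching RNA elements. Input plates were SC-Leu and selection plates were SC-Leu-His + 0.5 mM 3-AT, each for four days, and the log2 calculation used a pseudocount of 1 where a variant was absent.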

PUM1 PUF domain R5-KFC = PUM1 PUF domain R5-KFC (Homo sapiens, UniProt Q14671 828-1176, C1007K;R1008F;Q1011C)
Procedure, shortened: as §1

PUM1 PUF domain R5-RRE = PUM1 PUF domain R5-RRE (Homo sapiens, UniProt Q14671 828-1176, C1007R;Q1011E)
PUM1 PUF domain R5-RRE, sequence (Q14671 828-1176 C1007R/Q1011E): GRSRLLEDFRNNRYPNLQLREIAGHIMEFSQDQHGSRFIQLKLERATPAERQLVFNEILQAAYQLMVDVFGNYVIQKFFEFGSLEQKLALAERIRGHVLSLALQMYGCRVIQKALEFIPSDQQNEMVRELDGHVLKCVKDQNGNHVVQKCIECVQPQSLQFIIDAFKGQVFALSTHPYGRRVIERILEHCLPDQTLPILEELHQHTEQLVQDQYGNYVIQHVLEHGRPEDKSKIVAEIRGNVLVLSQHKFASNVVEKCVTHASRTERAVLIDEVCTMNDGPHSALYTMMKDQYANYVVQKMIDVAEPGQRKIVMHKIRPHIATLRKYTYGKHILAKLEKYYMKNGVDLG
Procedure, shortened: as §1

PUM1 PUF domain R5-KFW = PUM1 PUF domain R5-KFW (Homo sapiens, UniProt Q14671 828-1176, C1007K;R1008F;Q1011W)
Procedure, shortened: as §1

PUM1 PUF domain R5-GTR = PUM1 PUF domain R5-GTR (Homo sapiens, UniProt Q14671 828-1176, C1007G;R1008T;Q1011R)
Procedure, shortened: as §1

PUM1 PUF domain R5-SKN = PUM1 PUF domain R5-SKN (Homo sapiens, UniProt Q14671 828-1176, C1007S;R1008K;Q1011N)
Procedure, shortened: as §1

PUM1 PUF domain R6-MWR = target: T1, PUM1 PUF domain R6-MWR (Homo sapiens, UniProt Q14671 828-1176, N1043M;Y1044W;Q1047R)
T1 sequence: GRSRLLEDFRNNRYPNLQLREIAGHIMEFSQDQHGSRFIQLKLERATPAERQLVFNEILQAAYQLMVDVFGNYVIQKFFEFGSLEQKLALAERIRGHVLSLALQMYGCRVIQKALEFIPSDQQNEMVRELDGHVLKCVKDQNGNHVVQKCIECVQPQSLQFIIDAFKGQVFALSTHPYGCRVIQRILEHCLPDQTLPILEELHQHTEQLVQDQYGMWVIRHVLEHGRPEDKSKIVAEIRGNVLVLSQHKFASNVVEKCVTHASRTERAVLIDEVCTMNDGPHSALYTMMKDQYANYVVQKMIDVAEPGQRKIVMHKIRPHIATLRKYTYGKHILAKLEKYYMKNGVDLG
Procedure, shortened: as §1

PUM1 PUF domain R6-TWQ = target: T2, PUM1 PUF domain R6-TWQ (Homo sapiens, UniProt Q14671 828-1176, N1043T;Y1044W)
T2 sequence: T1 sequence with M216T, R220Q
Procedure, shortened: as §1

PUM1 PUF domain R6-VFH = target: T3, PUM1 PUF domain R6-VFH (Homo sapiens, UniProt Q14671 828-1176, N1043V;Y1044F;Q1047H)
T3 sequence: T1 sequence with M216V, W217F, R220H
Procedure, shortened: as §1

PUM1 PUF domain R6-LWE = target: T4, PUM1 PUF domain R6-LWE (Homo sapiens, UniProt Q14671 828-1176, N1043L;Y1044W;Q1047E)
T4 sequence: T1 sequence with M216L, R220E
Procedure, shortened: as §1

PUM1 PUF domain R8-RYV = PUM1 PUF domain R8-RYV (Homo sapiens, UniProt Q14671 828-1176, N1122R;Q1126V)
Procedure, shortened: as §1

PUM1 PUF domain R8-PYY = PUM1 PUF domain R8-PYY (Homo sapiens, UniProt Q14671 828-1176, N1122P;Q1126Y)
Procedure, shortened: as §1

PUM1 PUF domain R2-LFL = PUM1 PUF domain R2-LFL (Homo sapiens, UniProt Q14671 828-1176, N899L;Y900F;Q903L)
Procedure, shortened: as §1

PUM1 PUF domain R3-FFG = PUM1 PUF domain R3-FFG (Homo sapiens, UniProt Q14671 828-1176, C935F;R936F;Q939G)
Procedure, shortened: as §1

PUM1 PUF domain R3-LWV = PUM1 PUF domain R3-LWV (Homo sapiens, UniProt Q14671 828-1176, C935L;R936W;Q939V)
Procedure, shortened: as §1

PUM1 PUF domain R3-DWE = PUM1 PUF domain R3-DWE (Homo sapiens, UniProt Q14671 828-1176, C935D;R936W;Q939E)
Procedure, shortened: as §1

PUM1 PUF domain R6-FWT = target: T5, PUM1 PUF domain R6-FWT (Homo sapiens, UniProt Q14671 828-1176, N1043F;Y1044W;Q1047T)
T5 sequence: T1 sequence with M216F, R220T
Procedure, shortened: as §1

PUM1 PUF domain R4-EHI = PUM1 PUF domain R4-EHI (Homo sapiens, UniProt Q14671 828-1176, N971E;Q975I)
Procedure, shortened: as §1

PUM1 PUF domain R3-RRL = PUM1 PUF domain R3-RRL (Homo sapiens, UniProt Q14671 828-1176, C935R;Q939L)
Procedure, shortened: as §1

PUM1 PUF domain R3-RSV = PUM1 PUF domain R3-RSV (Homo sapiens, UniProt Q14671 828-1176, C935R;R936S;Q939V)
Procedure, shortened: as §1

Sequence: GGCUAGAACUAGUGGAUCCCCCGGCGCCCGGCGGCUCGAGCCCGGGUAAGUUUAAAUAGUCUGCAUGCCGCCGGGCGCCAUGCCUGCAGGUCGACUCUAGAAAACAUG
- binding signal (PUM1 PUF domain R7-GPK): 3.11 log2 enrichment (interaction score)

Sequence: GGCUAGAACUAGUGGAUCCCCCGGCGCCCGGCGGCUCGAGCCCGGGUAAGUGUCAAUAGUCUGCAUGCCGCCGGGCGCCAUGCCUGCAGGUCGACUCUAGAAAACAUG
- binding signal (PUM1 PUF domain R5-KFC): 3.89 log2 enrichment (interaction score)
- binding signal (PUM1 PUF domain R5-RRE): 4.96 log2 enrichment (interaction score)
- binding signal (PUM1 PUF domain R5-KFW): 4.73 log2 enrichment (interaction score)
- binding signal (PUM1 PUF domain R5-GTR): 4.92 log2 enrichment (interaction score)
- binding signal (PUM1 PUF domain R5-SKN): 1.73 log2 enrichment (interaction score)

Sequence: GGCUAGAACUAGUGGAUCCCCCGGCGCCCGGCGGCUCGAGCCCGGGUAAGUGAAAAUAGUCUGCAUGCCGCCGGGCGCCAUGCCUGCAGGUCGACUCUAGAAAACAUG
- binding signal (PUM1 PUF domain R6-MWR): 3.34 log2 enrichment (interaction score)
- binding signal (PUM1 PUF domain R6-TWQ): 2.43 log2 enrichment (interaction score)
- binding signal (PUM1 PUF domain R6-VFH): 3.39 log2 enrichment (interaction score)
- binding signal (PUM1 PUF domain R6-LWE): 3.79 log2 enrichment (interaction score)

Sequence: GGCUAGAACUAGUGGAUCCCCCGGCGCCCGGCGGCUCGAGCCCGGGUAAGUGCAAAUAGUCUGCAUGCCGCCGGGCGCCAUGCCUGCAGGUCGACUCUAGAAAACAUG
- binding signal (PUM1 PUF domain R6-MWR): 2.97 log2 enrichment (interaction score)

Sequence: GGCUAGAACUAGUGGAUCCCCCGGCGCCCGGCGGCUCGAGCCCGGGUAAGCGUAAAUAGUCUGCAUGCCGCCGGGCGCCAUGCCUGCAGGUCGACUCUAGAAAACAUG
- binding signal (PUM1 PUF domain R8-RYV): 6.01 log2 enrichment (interaction score)
- binding signal (PUM1 PUF domain R8-PYY): 3.73 log2 enrichment (interaction score)

Sequence: GGCUAGAACUAGUGGAUCCCCCGGCGCCCGGCGGCUCGAGCCCGGGUAAGUGUAAAAAGUCUGCAUGCCGCCGGGCGCCAUGCCUGCAGGUCGACUCUAGAAAACAUG
- binding signal (PUM1 PUF domain R2-LFL): 5.51 log2 enrichment (interaction score)

Sequence: GGCUAGAACUAGUGGAUCCCCCGGCGCCCGGCGGCUCGAGCCCGGGUAAGUGUAAGUAGUCUGCAUGCCGCCGGGCGCCAUGCCUGCAGGUCGACUCUAGAAAACAUG
- binding signal (PUM1 PUF domain R3-FFG): 7.59 log2 enrichment (interaction score)
- binding signal (PUM1 PUF domain R3-LWV): 4 log2 enrichment (interaction score)

Sequence: GGCUAGAACUAGUGGAUCCCCCGGCGCCCGGCGGCUCGAGCCCGGGUAAGUGUAAAUAGUCUGCAUGCCGCCGGGCGCCAUGCCUGCAGGUCGACUCUAGAAAACAUG
- binding signal (PUM1 PUF domain R5-KFC): 5.41 log2 enrichment (interaction score)
- binding signal (PUM1 PUF domain R6-MWR): 7.74 log2 enrichment (interaction score)
- binding signal (PUM1 PUF domain R3-DWE): 2.3 log2 enrichment (interaction score)
- binding signal (PUM1 PUF domain R5-RRE): 1.27 log2 enrichment (interaction score)
- binding signal (PUM1 PUF domain R5-KFW): 3.83 log2 enrichment (interaction score)
- binding signal (PUM1 PUF domain R3-FFG): 3.38 log2 enrichment (interaction score)
- binding signal (PUM1 PUF domain R3-LWV): 3.07 log2 enrichment (interaction score)
- binding signal (PUM1 PUF domain R6-FWT): 4.41 log2 enrichment (interaction score)
- binding signal (PUM1 PUF domain R8-RYV): 4.92 log2 enrichment (interaction score)
- binding signal (PUM1 PUF domain R4-EHI): 3.46 log2 enrichment (interaction score)
- binding signal (PUM1 PUF domain R8-PYY): 2.84 log2 enrichment (interaction score)

Sequence: GGCUAGAACUAGUGGAUCCCCCGGCGCCCGGCGGCUCGAGCCCGGGUAAGUGUAAUUAGUCUGCAUGCCGCCGGGCGCCAUGCCUGCAGGUCGACUCUAGAAAACAUG
- binding signal (PUM1 PUF domain R3-RRL): 3.07 log2 enrichment (interaction score)
- binding signal (PUM1 PUF domain R3-FFG): 3.8 log2 enrichment (interaction score)
- binding signal (PUM1 PUF domain R3-LWV): 3.36 log2 enrichment (interaction score)
- binding signal (PUM1 PUF domain R3-RSV): 3.06 log2 enrichment (interaction score)

Sequence: GGCUAGAACUAGUGGAUCCCCCGGCGCCCGGCGGCUCGAGCCCGGGUAAGUGUUAAUAGUCUGCAUGCCGCCGGGCGCCAUGCCUGCAGGUCGACUCUAGAAAACAUG
- binding signal (PUM1 PUF domain R5-KFC): 5.65 log2 enrichment (interaction score)
- binding signal (PUM1 PUF domain R5-RRE): 5.72 log2 enrichment (interaction score)
- binding signal (PUM1 PUF domain R5-SKN): 2.59 log2 enrichment (interaction score)

Sequence: GGCUAGAACUAGUGGAUCCCCCGGCGCCCGGCGGCUCGAGCCCGGGUAAGUGUGAAUAGUCUGCAUGCCGCCGGGCGCCAUGCCUGCAGGUCGACUCUAGAAAACAUG
- binding signal (PUM1 PUF domain R5-RRE): 2.27 log2 enrichment (interaction score)
